Of roughly 7,900 targets only a part is listed; those with a hit were picked by preference. About 0.6% of all pairs of compound and target were hits.
Key:
Experiment in all cases: log2 fold change, soluble protein after heating vs DMSO (PISA); higher = thermal stabilisation; K562 cells, 10 uM, 30 min; active = over 0.2 and 3.5 SD of the protein, either way, in both replicates (recomputed)
IRAK-1-4 Inhibitor I = compound: C1COCCN1CCN2C3=CC=CC=C3N=C2NC(=O)C4=CC(=CC=C4)[N+](=O)[O-] [IRAK-1-4 Inhibitor I]
Procedure, shortened: (§1)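 K562 cells at 2×10^6 cells/mL were given 10 μM compound for 30 min. Aliquots then went through 3 min of heating across 48°C-58°C, were pooled, and were extracted in PBS with 0.5% NP-40 at 4°C, and the supernatant after 21,000xg for 90 min was quantified by TMTpro 16plex LC-MS/MS with channel sums equalised. Thermal stability relative to control samples, from duplicates, is given as log2 fold change.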

ibrutinib = compound: C=CC(=O)N1CCC[C@@H](n2nc(-c3ccc(Oc4ccccc4)cc3)c3c(N)ncnc32)C1 [ibrutinib]
Procedure, shortened: as §1

[1] = compound: CC(=O)c1cnc2ccc(-c3cc(Cl)c(O)c(Cl)c3)nc2c1N[C@H]1CC[C@H](CN(C)C)CC1
Procedure, shortened: as §1

ralimetinib = compound: CC(C)(C)Cn1c(N)nc2ccc(-c3[nH]c(C(C)(C)C)nc3-c3ccc(F)cc3)nc21 [ralimetinib]
Procedure, shortened: as §1

[2] = compound: CC(C)(O)CC(=O)NCCn1ccc2ncnc(Nc3ccc(Oc4cccc(C(F)(F)F)c4)c(Cl)c3)c21
Procedure, shortened: as §1

[3] = compound: CC(C)C1=C2N=C(C=C(N2N=C1)NCC3=CC=CC=C3)NCCCCCCN
Procedure, shortened: as §1

[4] = compound: CC(C)C[C@@H](C=O)NC(=O)[C@H](CC(C)C)NC(=O)[C@H](CC(C)C)NC(=O)OCc1ccccc1
Procedure, shortened: as §1

pinometostat = compound: CC(C)N(C[C@H]1O[C@@H](n2cnc3c(N)ncnc32)[C@H](O)[C@@H]1O)[C@H]1C[C@@H](CCc2nc3cc(C(C)(C)C)ccc3[nH]2)C1 [pinometostat]
Procedure, shortened: as §1

[5] = compound: CC1=C(C(CC(=O)N1)C2=CC=C(C=C2)C(F)(F)F)C(=O)NC3=C(C=C4C(=C3)C=NN4)F
Procedure, shortened: as §1

[6] = compound: CC1=C(C2=C(C=C1)C(=O)C3=CC=CC=C3N2CCCN)C
Procedure, shortened: as §1

[7] = compound: CC1=C(C=C(C=C1)NC(=O)C2=CC(=CC=C2)C(C)(C)C#N)NC3=CC4=C(C=C3)N=CN(C4=O)C
Procedure, shortened: as §1

[8] = compound: CC1=C(C=C(C=C1)NC(=O)C2=CC(=CC=C2)N(C)C)NC(=O)C3=CC=C(C=C3)O
Procedure, shortened: as §1

[9] = compound: CC1=CC=C(C=C1)SC2=C3C=C(SC3=CN=C2)C(=O)N
Procedure, shortened: as §1

[10] = compound: CC1=NC(=CC=C1)C2=C(N=C(N2)C(C)(C)C)C3=CC4=NC=CN=C4C=C3
Procedure, shortened: as §1

Nexturastat A = compound: CCCCN(Cc1ccc(C(=O)NO)cc1)C(=O)Nc1ccccc1 [Nexturastat A]
Procedure, shortened: as §1

vemurafenib = compound: CCCS(=O)(=O)Nc1ccc(F)c(C(=O)c2c[nH]c3ncc(-c4ccc(Cl)cc4)cc23)c1F [vemurafenib]
Procedure, shortened: as §1

[11] = compound: CCCS(=O)(=O)Nc1ccc(F)c(C(=O)c2c[nH]c3ncc(Cl)cc23)c1F
Procedure, shortened: as §1

[12] = compound: CCCc1cc(C)[nH]c(=O)c1CNC(=O)c1cc(-c2ccnc(N3CCN(C)CC3)c2)cc2c1cnn2C(C)C
Procedure, shortened: as §1

givinostat = compound: CCN(CC)Cc1ccc2cc(COC(=O)Nc3ccc(C(=O)NO)cc3)ccc2c1 [givinostat]
Procedure, shortened: as §1

barasertib = compound: CCN(CCCOc1ccc2c(Nc3cc(CC(=O)Nc4cccc(F)c4)[nH]n3)ncnc2c1)CCOP(=O)(O)O [barasertib]
Procedure, shortened: as §1

Measured: log2 fold change

ANKZF1 (UniProt Q9H8Y5)
inactive: IRAK-1-4 Inhibitor I -0.052 | ibrutinib 0.031 | [1] -0.19 | ralimetinib 0.189 | [2] 0 | [3] -0.065 | [4] 0.192 | pinometostat 0.136 | [5] 0.034 | [6] -0.069 | [7] 0.011 | [8] 0 | [9] -0.055 | [10] -0.059 | Nexturastat A 0.399 | vemurafenib -0.011 | [11] -0.042 | [12] 0.132 | givinostat 0.195 | barasertib 0.04

AARSD1 isoform 3 (UniProt Q9BTE6)
active: givinostat -0.273
inactive: IRAK-1-4 Inhibitor I 0.002 | ibrutinib -0.074 | [1] 0.029 | ralimetinib -0.038 | [2] -0.017 | [3] -0.177 | [4] 0.069 | pinometostat -0.01 | [5] -0.027 | [6] -0.126 | [7] 0.016 | [8] -0.04 | [9] -0.003 | [10] 0.034 | Nexturastat A -0.077 | vemurafenib 0.003 | [11] 0.122 | [12] 0.03 | barasertib 0.032

AP2M1 (UniProt Q96CW1)
inactive: IRAK-1-4 Inhibitor I -0.049 | ibrutinib 0.043 | [1] -0.043 | ralimetinib 0.036 | [2] 0.022 | [3] 0.045 | [4] 0.011 | pinometostat 0.026 | [5] 0.011 | [6] 0.079 | [7] 0.022 | [8] -0.019 | [9] -0.023 | [10] 0.002 | Nexturastat A 0.073 | vemurafenib -0.006 | [11] 0.014 | [12] -0.049 | givinostat 0.031 | barasertib -0.074

ADK (UniProt P55263)
inactive: IRAK-1-4 Inhibitor I 0.08 | ibrutinib 0.034 | [1] 0.184 | ralimetinib 0.246 | [2] -0.002 | [3] 0.074 | [4] -0.058 | pinometostat 0.016 | [5] -0.101 | [6] -0.001 | [7] 0.03 | [8] -0.027 | [9] 0 | [10] -0.011 | Nexturastat A -0.04 | vemurafenib -0.013 | [11] -0.046 | [12] 0.106 | givinostat -0.076 | barasertib -0.026

ALG11 (UniProt Q2TAA5)
active: [6] 0.23
inactive: IRAK-1-4 Inhibitor I 0.003 | ibrutinib 0.09 | [1] 0.053 | ralimetinib -0.014 | [2] -0.112 | [3] 0.037 | [4] -0.064 | pinometostat 0.032 | [5] 0.002 | [7] 0.006 | [8] -0.018 | [9] -0.041 | [10] 0.013 | Nexturastat A -0.004 | vemurafenib 0.053 | [11] 0.019 | [12] -0.04 | givinostat 0 | barasertib 0.043

ATP6V0A1 isoform 3 (UniProt Q93050)
Chain of UniProt Q93050 (Q93050 whole entry, looked up): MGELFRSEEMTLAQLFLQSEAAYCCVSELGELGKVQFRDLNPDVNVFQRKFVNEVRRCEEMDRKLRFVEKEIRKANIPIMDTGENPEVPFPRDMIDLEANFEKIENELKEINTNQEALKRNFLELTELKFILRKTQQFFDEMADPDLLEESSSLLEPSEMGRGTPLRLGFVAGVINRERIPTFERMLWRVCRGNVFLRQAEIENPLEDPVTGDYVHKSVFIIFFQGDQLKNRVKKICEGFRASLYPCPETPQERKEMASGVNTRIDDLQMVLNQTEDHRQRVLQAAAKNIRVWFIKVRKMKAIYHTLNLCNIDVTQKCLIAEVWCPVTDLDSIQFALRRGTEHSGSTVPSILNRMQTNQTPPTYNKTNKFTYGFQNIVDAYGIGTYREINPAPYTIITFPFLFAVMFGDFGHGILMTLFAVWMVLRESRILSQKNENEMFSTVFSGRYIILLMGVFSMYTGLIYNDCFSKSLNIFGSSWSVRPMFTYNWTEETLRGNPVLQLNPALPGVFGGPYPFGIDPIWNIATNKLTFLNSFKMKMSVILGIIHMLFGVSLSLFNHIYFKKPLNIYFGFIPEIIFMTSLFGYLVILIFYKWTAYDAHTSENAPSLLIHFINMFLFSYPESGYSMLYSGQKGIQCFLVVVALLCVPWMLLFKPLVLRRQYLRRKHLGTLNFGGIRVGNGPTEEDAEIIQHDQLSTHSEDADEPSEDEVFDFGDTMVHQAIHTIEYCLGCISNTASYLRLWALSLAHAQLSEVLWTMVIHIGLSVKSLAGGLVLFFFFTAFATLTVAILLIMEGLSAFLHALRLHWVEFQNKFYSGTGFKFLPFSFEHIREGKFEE
inactive: IRAK-1-4 Inhibitor I -0.068 | ibrutinib 0 | [1] -0.033 | ralimetinib 0.087 | [2] 0.019 | [4] 0.125 | pinometostat 0.198 | [5] 0.067 | [6] 0.011 | [7] 0.038 | [8] -0.034 | [9] -0.006 | [10] -0.051 | Nexturastat A 0.198 | vemurafenib 0.017 | [11] 0 | [12] 0.032 | givinostat 0.031 | barasertib 0.006
active: [3] -0.463

ARF4 (UniProt P18085)
inactive: IRAK-1-4 Inhibitor I 0.072 | ibrutinib 0.003 | [1] -0.027 | ralimetinib -0.019 | [2] -0.103 | [3] 0.117 | [4] -0.032 | pinometostat -0.042 | [5] -0.071 | [6] 0.128 | [7] 0.022 | [8] -0.014 | [9] 0 | [10] 0.012 | Nexturastat A -0.095 | vemurafenib 0.02 | [11] 0.022 | [12] 0.023 | givinostat 0.016 | barasertib 0.048

BCL9L (UniProt Q86UU0)
inactive: IRAK-1-4 Inhibitor I -0.045 | ibrutinib 0 | [1] 0.04 | ralimetinib -0.024 | [2] -0.009 | [3] 0.015 | [4] 0.092 | pinometostat 0.013 | [5] 0.006 | [6] 0.101 | [7] -0.046 | [8] -0.012 | [9] 0.005 | [10] -0.033 | Nexturastat A -0.033 | vemurafenib -0.037 | [11] -0.014 | [12] -0.029 | givinostat 0.043 | barasertib -0.001

ACIN1 (UniProt Q9UKV3)
inactive: IRAK-1-4 Inhibitor I -0.052 | ibrutinib 0.004 | [1] -0.155 | ralimetinib 0.063 | [2] 0.043 | [3] -0.022 | [4] -0.026 | pinometostat -0.006 | [5] -0.017 | [7] -0.028 | [8] 0.039 | [9] -0.015 | [10] -0.013 | Nexturastat A 0.044 | vemurafenib 0 | [11] 0.014 | [12] 0.023 | givinostat 0.105 | barasertib -0.008
active: [6] -0.369

ACAP2 (UniProt Q15057)
inactive: IRAK-1-4 Inhibitor I -0.033 | ibrutinib -0.012 | [1] -0.038 | ralimetinib 0 | [2] -0.031 | [3] -0.065 | [4] 0.061 | pinometostat 0.029 | [5] -0.036 | [6] 0.004 | [7] -0.046 | [8] 0 | [9] -0.038 | [10] 0.033 | Nexturastat A 0 | vemurafenib 0.046 | [11] 0.057 | [12] -0.04 | givinostat 0.028 | barasertib 0

ATP6V0A2 (UniProt Q9Y487)
Chain of UniProt Q9Y487 (Q9Y487 whole entry, looked up): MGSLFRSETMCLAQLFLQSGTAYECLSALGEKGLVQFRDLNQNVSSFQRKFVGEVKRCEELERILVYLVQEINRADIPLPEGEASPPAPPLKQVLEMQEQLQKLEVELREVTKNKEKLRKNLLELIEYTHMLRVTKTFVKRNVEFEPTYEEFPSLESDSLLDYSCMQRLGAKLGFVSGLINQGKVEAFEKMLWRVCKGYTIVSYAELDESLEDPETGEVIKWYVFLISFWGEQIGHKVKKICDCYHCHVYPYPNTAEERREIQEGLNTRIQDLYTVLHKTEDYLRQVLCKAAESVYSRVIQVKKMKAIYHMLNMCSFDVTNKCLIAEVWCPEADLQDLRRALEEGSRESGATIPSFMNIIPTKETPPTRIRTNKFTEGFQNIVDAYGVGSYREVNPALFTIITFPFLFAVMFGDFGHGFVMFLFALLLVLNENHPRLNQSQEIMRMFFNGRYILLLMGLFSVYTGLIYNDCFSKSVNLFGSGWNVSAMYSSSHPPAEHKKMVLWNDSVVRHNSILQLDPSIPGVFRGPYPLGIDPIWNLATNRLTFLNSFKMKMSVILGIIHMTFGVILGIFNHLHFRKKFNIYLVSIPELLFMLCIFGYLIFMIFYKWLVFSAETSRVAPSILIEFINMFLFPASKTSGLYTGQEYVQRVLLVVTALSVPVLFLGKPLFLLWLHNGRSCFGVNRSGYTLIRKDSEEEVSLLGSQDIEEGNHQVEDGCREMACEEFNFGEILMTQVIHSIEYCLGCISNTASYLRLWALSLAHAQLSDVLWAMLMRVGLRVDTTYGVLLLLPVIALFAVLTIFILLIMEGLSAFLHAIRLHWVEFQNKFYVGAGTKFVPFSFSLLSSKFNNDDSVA
inactive: IRAK-1-4 Inhibitor I -0.006 | ibrutinib -0.026 | [1] -0.017 | ralimetinib 0.057 | [2] -0.01 | [4] 0.049 | pinometostat 0.054 | [5] 0.008 | [6] 0.003 | [7] 0.021 | [8] 0.016 | [9] 0.006 | [10] -0.013 | Nexturastat A 0.024 | vemurafenib 0.026 | [11] 0.014 | [12] 0.014 | givinostat 0.02 | barasertib 0.008
active: [3] -0.297

ACSF3 (UniProt Q4G176)
inactive: IRAK-1-4 Inhibitor I 0.05 | ibrutinib -0.088 | [1] -0.129 | ralimetinib -0.004 | [2] -0.063 | [3] -0.138 | [4] 0.077 | pinometostat 0.011 | [5] -0.061 | [6] 0.023 | [7] -0.002 | [8] 0.038 | [9] 0.007 | [10] 0.023 | Nexturastat A -0.005 | vemurafenib 0.029 | [11] 0.003 | [12] 0.008 | givinostat -0.022 | barasertib 0.051

ARL2BP (UniProt Q9Y2Y0)
Chain of UniProt Q9Y2Y0 (Q9Y2Y0 whole entry, looked up): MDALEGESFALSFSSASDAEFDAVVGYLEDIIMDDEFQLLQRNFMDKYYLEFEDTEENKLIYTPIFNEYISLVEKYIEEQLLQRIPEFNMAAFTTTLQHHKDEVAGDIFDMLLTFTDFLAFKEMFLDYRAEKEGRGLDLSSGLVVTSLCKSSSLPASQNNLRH
inactive: IRAK-1-4 Inhibitor I -0.053 | ibrutinib -0.009 | [1] 0.03 | ralimetinib 0.01 | [2] -0.127 | [3] -0.269 | [4] -0.011 | pinometostat -0.037 | [5] -0.002 | [6] -0.028 | [7] 0.154 | [8] -0.033 | [9] 0.012 | [10] 0.281 | Nexturastat A 0.043 | vemurafenib -0.031 | [11] 0.071 | [12] 0.102 | givinostat -0.041 | barasertib 0.079

AKAP8L (UniProt Q9ULX6)
inactive: IRAK-1-4 Inhibitor I -0.076 | ibrutinib -0.001 | [1] -0.128 | ralimetinib 0.091 | [2] -0.091 | [3] -0.299 | [4] 0.106 | pinometostat -0.018 | [5] 0.024 | [6] -0.34 | [7] -0.124 | [8] -0.007 | [9] -0.092 | [10] 0.005 | Nexturastat A 0.054 | vemurafenib 0.069 | [11] 0.067 | [12] 0.02 | givinostat 0.004 | barasertib 0.047

ATR (UniProt Q13535)
Chain of UniProt Q13535 (Q13535 whole entry, looked up): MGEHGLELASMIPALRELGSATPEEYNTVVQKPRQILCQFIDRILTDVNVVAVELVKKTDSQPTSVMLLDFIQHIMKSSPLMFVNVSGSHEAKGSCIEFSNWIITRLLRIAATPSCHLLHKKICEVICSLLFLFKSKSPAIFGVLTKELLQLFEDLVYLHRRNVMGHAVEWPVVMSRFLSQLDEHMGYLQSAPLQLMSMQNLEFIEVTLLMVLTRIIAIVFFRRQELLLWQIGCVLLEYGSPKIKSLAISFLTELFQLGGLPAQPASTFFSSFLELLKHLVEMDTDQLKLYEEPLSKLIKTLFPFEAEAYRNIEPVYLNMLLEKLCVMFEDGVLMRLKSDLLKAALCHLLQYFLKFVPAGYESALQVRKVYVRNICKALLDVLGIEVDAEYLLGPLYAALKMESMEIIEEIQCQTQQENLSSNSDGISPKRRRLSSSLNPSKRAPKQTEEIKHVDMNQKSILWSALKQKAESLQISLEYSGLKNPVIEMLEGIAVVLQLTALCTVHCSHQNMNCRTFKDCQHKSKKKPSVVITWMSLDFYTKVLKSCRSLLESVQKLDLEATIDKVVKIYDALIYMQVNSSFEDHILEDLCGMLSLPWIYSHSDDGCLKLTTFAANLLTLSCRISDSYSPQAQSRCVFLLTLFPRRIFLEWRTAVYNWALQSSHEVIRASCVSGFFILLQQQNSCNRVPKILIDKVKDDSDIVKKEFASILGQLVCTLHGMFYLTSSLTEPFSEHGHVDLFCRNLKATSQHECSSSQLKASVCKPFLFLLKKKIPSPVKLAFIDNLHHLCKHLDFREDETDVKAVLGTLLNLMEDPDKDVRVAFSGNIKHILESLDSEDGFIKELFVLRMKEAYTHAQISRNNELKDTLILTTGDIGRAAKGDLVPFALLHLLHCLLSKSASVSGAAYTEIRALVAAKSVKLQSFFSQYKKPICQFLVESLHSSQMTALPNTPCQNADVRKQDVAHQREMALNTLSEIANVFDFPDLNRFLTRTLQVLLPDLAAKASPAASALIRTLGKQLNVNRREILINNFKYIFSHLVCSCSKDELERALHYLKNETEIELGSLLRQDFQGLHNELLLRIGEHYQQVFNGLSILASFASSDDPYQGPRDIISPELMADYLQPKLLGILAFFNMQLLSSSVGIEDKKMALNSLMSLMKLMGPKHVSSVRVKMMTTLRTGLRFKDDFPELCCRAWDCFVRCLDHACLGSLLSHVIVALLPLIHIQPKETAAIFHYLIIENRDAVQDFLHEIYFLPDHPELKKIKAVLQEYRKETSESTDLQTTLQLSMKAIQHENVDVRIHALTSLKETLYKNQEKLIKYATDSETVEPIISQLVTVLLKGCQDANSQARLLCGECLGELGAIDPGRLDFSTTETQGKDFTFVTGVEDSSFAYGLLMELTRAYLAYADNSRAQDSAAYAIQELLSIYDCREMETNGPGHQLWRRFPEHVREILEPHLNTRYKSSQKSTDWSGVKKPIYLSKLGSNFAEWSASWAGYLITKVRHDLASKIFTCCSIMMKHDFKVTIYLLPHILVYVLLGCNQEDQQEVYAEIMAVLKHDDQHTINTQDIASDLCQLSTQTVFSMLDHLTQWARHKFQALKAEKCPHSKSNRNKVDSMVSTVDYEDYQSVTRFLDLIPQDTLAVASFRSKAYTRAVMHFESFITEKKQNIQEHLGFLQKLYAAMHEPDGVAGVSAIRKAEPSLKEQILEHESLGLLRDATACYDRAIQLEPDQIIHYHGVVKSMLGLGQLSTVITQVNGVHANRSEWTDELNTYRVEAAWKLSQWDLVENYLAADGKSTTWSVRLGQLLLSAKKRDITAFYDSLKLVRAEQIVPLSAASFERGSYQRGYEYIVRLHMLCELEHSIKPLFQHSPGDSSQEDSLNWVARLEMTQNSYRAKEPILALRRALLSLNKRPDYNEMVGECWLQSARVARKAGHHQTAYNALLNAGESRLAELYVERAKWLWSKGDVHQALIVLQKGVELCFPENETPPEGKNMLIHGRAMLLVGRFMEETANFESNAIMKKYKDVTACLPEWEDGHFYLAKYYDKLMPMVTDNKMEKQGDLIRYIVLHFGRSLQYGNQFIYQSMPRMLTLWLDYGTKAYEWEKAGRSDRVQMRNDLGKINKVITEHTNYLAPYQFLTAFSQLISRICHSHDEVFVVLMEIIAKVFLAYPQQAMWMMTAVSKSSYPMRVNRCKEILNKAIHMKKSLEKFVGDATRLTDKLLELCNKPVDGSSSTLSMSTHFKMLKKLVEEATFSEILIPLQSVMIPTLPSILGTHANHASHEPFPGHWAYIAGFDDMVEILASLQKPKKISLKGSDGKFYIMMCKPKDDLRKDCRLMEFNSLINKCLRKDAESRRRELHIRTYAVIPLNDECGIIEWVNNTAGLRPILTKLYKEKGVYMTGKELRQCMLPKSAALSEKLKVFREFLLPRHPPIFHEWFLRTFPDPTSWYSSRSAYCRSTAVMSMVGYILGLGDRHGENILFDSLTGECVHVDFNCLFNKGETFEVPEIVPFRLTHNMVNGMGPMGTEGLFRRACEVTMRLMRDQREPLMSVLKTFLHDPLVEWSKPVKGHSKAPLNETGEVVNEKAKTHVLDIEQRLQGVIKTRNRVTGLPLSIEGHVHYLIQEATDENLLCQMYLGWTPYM
inactive: IRAK-1-4 Inhibitor I 0.093 | ibrutinib 0.031 | [1] 0.021 | ralimetinib -0.03 | [2] -0.077 | [3] 0.046 | [4] 0.037 | pinometostat 0.101 | [5] 0.002 | [6] 0.109 | [7] -0.012 | [8] -0.022 | [9] 0.013 | [10] -0.126 | Nexturastat A 0.005 | vemurafenib 0.035 | [11] -0.001 | [12] 0.015 | givinostat 0.039 | barasertib 0.037

ARFGAP2 (UniProt Q8N6H7)
Chain of UniProt Q8N6H7 (Q8N6H7 whole entry, looked up): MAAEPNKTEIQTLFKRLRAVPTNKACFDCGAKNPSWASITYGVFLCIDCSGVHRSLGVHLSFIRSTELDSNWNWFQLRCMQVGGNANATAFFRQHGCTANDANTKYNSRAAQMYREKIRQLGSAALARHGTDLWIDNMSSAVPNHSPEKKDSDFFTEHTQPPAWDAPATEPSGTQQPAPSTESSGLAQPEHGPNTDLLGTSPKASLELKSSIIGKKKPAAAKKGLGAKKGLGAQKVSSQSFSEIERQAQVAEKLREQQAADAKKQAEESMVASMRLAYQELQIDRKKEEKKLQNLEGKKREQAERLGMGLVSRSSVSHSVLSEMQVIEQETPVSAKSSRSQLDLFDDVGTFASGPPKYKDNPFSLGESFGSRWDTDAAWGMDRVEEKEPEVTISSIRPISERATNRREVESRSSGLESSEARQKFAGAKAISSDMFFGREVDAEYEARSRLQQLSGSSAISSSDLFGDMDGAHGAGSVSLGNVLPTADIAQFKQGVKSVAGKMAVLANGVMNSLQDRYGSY
inactive: IRAK-1-4 Inhibitor I -0.016 | ibrutinib -0.064 | [1] -0.014 | ralimetinib -0.001 | [2] -0.032 | [3] 0.062 | [4] -0.005 | pinometostat 0.046 | [5] -0.006 | [6] 0.005 | [7] 0.03 | [8] -0.065 | [9] -0.027 | [10] -0.04 | Nexturastat A -0.033 | vemurafenib 0.02 | [11] 0.033 | [12] 0.021 | givinostat 0.06 | barasertib 0.066
